Source: PubChem
Pf Dd2 inh = inhibitors of Plasmodium falciparum Dd2 growth | P. falciparum Dd2 growth, SYBR Green, 72 h | Potency, µM (top dose mostly 28.9 µM), for inactives: at the highest dose activity, negative = inhibition, hits mostly inhibitors | actives 4.3% (n = 120,000) | AID 1347417; active = well fitted inhibition curve with a large enough effect;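 also: plate controls were DMSO vehicle for no effect and reference drug for full effect; nearly all actives have a fitted effect of over 65% in size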
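Readout: SYBR Green fluorescence, 485 nm excitation, 535 nm emission, after ~16 h lysis at 37C. Before that, Dd2-infected red cells (2.5% hematocrit) grew 72 h with compound, 29 uM top final concentration.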
* hit, by the source's call; i = inactive; [ ] = another dose, or the depositor's remark. The sample as a whole holds a higher share of hits than the screen did. Potency is read from the fitted curve at half-maximal effect.

SMILES | Pf Dd2 inh
CCN(Cc1cnn(CC)c1)C(=O)C1COc2ccccc2C1 (stereo not drawn) | 12%
Clc1ccc(CNc2nc3ccccc3c3nc(-c4cccnc4)nn23)cc1 | 29%
NC1CCC(n2cc(C(=O)NCc3noc(-c4ccccc4)n3)nn2)CC1 (stereo not drawn) | -7%
Cc1ccc2c(c1)N(CC(=O)N1C[C@@H](C)[C@](O)(C3CCC3)C1)C(=O)CO2 | -15%
O=C(O)C[C@@H]1CCN(C(=O)C2CCC2)C[C@@H]1CCN1CCN(c2ccccn2)CC1 | -19%[44.1 µM]
CCCCN1C(=O)c2[nH]nc(-c3ccccc3O)c2C1c1ccc(OCc2ccccc2)c(OC)c1 (stereo not drawn) | 11µM*
COc1ccccc1-c1[nH]ncc1CN1CCC2(CC1)CC(O)CCO2 (stereo not drawn) | 44%
COC(=O)c1c(NC(=O)c2ccco2)c2cc(NC(C)CCn3cccn3)cnc2n1C (stereo not drawn) | -28%
CCCCn1c(C(C)NC(=O)c2ccccc2)nc2ccccc21 (stereo not drawn) | i
COc1cccc(S(=O)(=O)N2CCC3(CC2)C(=O)NN=C3c2ccccn2)c1 | -21%
O=C(O)C1=NOC2CN([S+](=O)([O-])c3ccccc3)CC12 (stereo not drawn) | 1%
N#Cc1ccc(C(=O)N2CCC(n3cc(-c4nc(-c5ccccc5)no4)nn3)C2)cc1 (stereo not drawn) | i
CCn1ccc(C(=O)N2CCC3(CC2)NCCc2c3[nH]c3ccccc23)n1 | -28%
O=C1CCCCCN1C1CCN(Cc2ccsc2)CC1 | 7.1µM*
COc1ccc(C2=NOC3(CCN(Cc4cccc5ccccc45)C3)C2)cc1 (stereo not drawn) | i
CCN(CC)c1cc2c(cc1F)c(=O)c(S(=O)(=O)c1ccc(OC)cc1)cn2Cc1ccccc1 | 13µM*
Cc1nc(Cn2nc(C3CCCNC3)n(-c3ccccc3)c2=O)cs1 (stereo not drawn) | -16%
COc1ccc(NC(=O)c2ccco2)cc1NC(=O)COc1ccccc1 | 1%
CCC1Oc2ccc(NC(=O)c3ccc(Cl)cc3)cc2CN(Cc2ccc3c(c2)OCO3)C1=O (stereo not drawn) | i
Cc1cnc(C(=O)N2CCC(Cc3ccc(C(N)=O)cc3)CC2)cn1 | 30%
CC(C)n1c(CNC(=O)C[C@H]2NC(=O)c3ccccc3NC2=O)nc2ccccc21 | -8%
CCc1ccc(Nc2ncnc3sc4c(c23)CCCC4)cc1 | i
CC(=O)N1CCC([C@@H]2CN(C(=O)COc3ccccc3)C[C@H]2CO)CC1 | i
CCOC(=O)c1cccc(NC(c2nnc(-c3ccccc3)o2)c2ccccc2F)c1 (stereo not drawn) | i
O=C(NCC1CC1)c1cccc(OC2CN(Cc3ccc(OC(F)(F)F)cc3)C2)c1 | 8.9µM*
SMILES | Pf Dd2 inh
Cc1cnc(C2CC2)n1CCNC(=O)C(C)C | 5%
Fc1ccc(OC2CN(Cc3cccc4ccccc34)C2)cc1F | -5%
O=C(COc1ccccc1)N(Cc1cccnc1)c1nc2ccc(F)cc2s1 | 15%
CCC(CC)C(=O)NC[C@@H]1C=C(C)[C@H](Cc2nc3ccc(C(=O)OC)cc3[nH]2)C[C@H]1C(C)C | -1%
COC(=O)c1ccccc1NC(=O)c1cc2c(-c3ccc(OC)c(OC)c3)nn(C)c2s1 | 14%
CCC(C)C(=O)N1CCC2(CC1)CN(Cc1ccc(OC)cc1)C2=O (stereo not drawn) | -1%
COCCC(=O)N1CCC(N2CCCC(C(=O)NCc3ccccn3)C2)CC1 (stereo not drawn) | -4%
COc1cccc(CC(=O)Nc2ccc3c(c2)CN(Cc2ccccc2OC)C(=O)C(C)O3)c1 (stereo not drawn) | i
CC(=O)NC1(C)CCN(Cc2cnc(-c3ccccc3OCc3ccccc3)s2)CC1 | 11µM*
COC(=O)c1cccc(-c2nc(C3CC(=O)N(c4ccc(F)cc4)C3)no2)c1 (stereo not drawn) | 3%
Cc1cn2nc(C(=O)NC3CCc4ccccc43)cc2c(N2CCCC2)n1 (stereo not drawn) | 5.6µM*
CCn1nccc1C(=O)NCC(=O)N1CCCCCNC(=O)CC1c1ccccc1 (stereo not drawn) | -14%
COc1ccc(OC)c([S+](=O)([O-])c2nnn3c2nc(N2CCOCC2)c2ccccc23)c1 | -21%
O=C(NC1CCN(c2cc(-c3ccc(Cl)cc3)[nH]n2)CC1)c1ccc2[nH]ccc2c1 | -15%
COCc1nc2nc(-c3ccccc3)c(-c3ccccc3O)cc2n1C | 4.5µM*
COC(=O)C1=C(C)NC(=O)NC1c1ccc(O)cc1 (stereo not drawn) | -7%
CC(C)C(=O)N1[C@@H]2CC[C@H]1CC(NC(=O)c1ccncc1)C2 (stereo partly drawn) | 4%
CC(C)c1nc2c(NC(=O)c3cccc(Br)c3)cccn2n1 | 3.2µM*
COc1ccc(-c2noc(CN3CCN(c4cccc(Cl)c4)CC3)n2)cc1 | 17%
Cc1ccc(CNC(=O)[C@H]2CCC[C@H]2NC(=O)c2ccncc2)o1 | 0%
O=C(NCc1cccs1)c1nc(-c2cccnc2)c2cnccn12 | 11µM*
CCOC(=O)C1CCN(C(=O)CC(c2ccc(OC)c(OC)c2)c2c[nH]c3c(CC)cccc23)CC1 (stereo not drawn) | 1.3µM*
CCCCCC(=O)N1CC[C@@H](CC(=O)N(C)CCC#N)[C@@H](CC)C1 | -8%[44.1 µM]
Cc1ccc(Cl)cc1NC(=O)Cn1c(C)cc2nc3n(c(=O)c21)CCC3 | i
